Measured values: PubChem BioAssay AID2685 (National Center for Advancing Translational Sciences (NCATS), 2010)
About 2,100 (0.66%) of roughly 320,000 compounds were called active. Another 53% or so got no clear call; they are omitted. The call rests on the fitted dose curve; in most records, active means well fitted inhibition curve with a large enough effect in the signal ratio, with a control signal flat (not every such curve was filed as active); inconclusive means small, poorly fitted or top-dose-only effect, or effect the other way, or a change in a side signal; inactive means flat fitted curve, though single readings scatter; the % refers to the signal ratio. This excerpt belongs to a sample that is enriched for actives.

Experiment: qHTS Assay for Lipid Storage Modulators in Drosophila S3 Cells;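 on cell number change: cells counted by Cell Tracker Red CMTPX staining in the red channel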; on lipid storage change, negative = inhibition: on the % scale 0 is the no-effect control and ±100 the full control effect
Conditions: BODIPY lipid droplet fluorescence, 18-24 h, cells fed with added oleic acid; cell number change: measured here: cell count max response; series mostly up to 46.1 µM; lipid storage change, negative = inhibition: at the top concentration
Summary of the method: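 Laser-scanning cytometry quantifies lipid droplet accumulation (500–530 nm total intensity; droplet/cell object ratio) in oleic acid-fed (400 uM added) Drosophila S3 cells treated with a concentration series. 20 uM Triacsin C defined 100% inhibition.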
Potency means the concentration at half of the fitted maximal effect.

Structure (SMILES) | lipid storage change, negative = inhibition | cell number change | Potency | outcome
Cc1cc(/C=C2\SC(=S)N(Cc3ccco3)C2=O)c(C)n1-c1cccnc1 |  |  | 23.1 µM (active) | 
Cc1cccc(NC(=O)c2ccc(-c3ccccc3[N+](=O)[O-])o2)c1 | 3.52% (inactive) | 15.3% |  | 
COc1cc2c(cc1OC)C(c1ccc3c(c1)OCO3)C1=C(CC(C)(C)CC1=O)N2 (stereo not drawn) | -20.1% (inactive) | -17.2% |  | 
O=C(COC(=O)c1ccccc1)NC1CCCC1 | -8.07% (inactive) | -13.7% |  | 
CCOC(=O)c1ccc(NC(=O)Cn2nnc(-c3ccc(F)cc3)n2)cc1 | -18.5% (inactive) | -3.44% |  | 
CCOC(=O)C1(Cc2ccc(Cl)cc2)CCN(C(=O)c2cc(C)nc(C)n2)CC1 |  | -4.86% |  | inactive
O=C(C1=C(O)C(=O)N(Cc2ccco2)C1c1cccc(Cl)c1)c1ccco1 (stereo not drawn) | -28% (inactive) | 15% |  | 
CCOc1ncccc1C(=O)OCC(=O)Nc1cc(S(=O)(=O)N(CC)CC)ccc1C | -12% (inactive) | -5.2% |  | 
C/C(CC(=O)Nc1ccc(Cl)cc1Cl)=N\NC(=O)c1ccncc1 | 15.2% (inactive) | 23% |  | 
Cc1cccc(C(=O)NCCC(=O)NCc2ccccc2F)c1 | -21.2% (inactive) | 10.5% |  | 
C=CCn1c(=O)c2c(nc(-n3nc(C)cc3C)n2C)n(C)c1=O |  |  |  | inactive
CCOC(=O)c1c(C)[nH]c(C(=O)COC(=O)c2oc3ccc(OC)cc3c2C)c1C | 6.95% (inactive) | -6.84% |  | 
Nc1cc(C(=O)O)c(Oc2ccc(Cl)cc2Cl)cc1C(=O)O | -11.9% (inactive) | -11.5% |  | 
O=c1[nH]cnc2scc(-c3ccccc3)c12 |  | -0.547% |  | inactive
Cc1ccc(S(=O)(=O)CCN2CCN(c3ccccn3)CC2)cc1 | 11.2% (inactive) | 3.2% |  | 
O=C1C2C(c3cccc(/C=C/c4ccccc4)c3)CC=CC2C(c2ccc(C(F)(F)F)cc2)N1Cc1ccccc1 (stereo not drawn) | 9.24% (inactive) | -0.28% |  | 
Cc1c(NC(=O)C(C)N2C(=O)C3CCCCC3C2=O)c(=O)n(-c2ccccc2)n1C (stereo not drawn) | -5.56% (inactive) | 9.88% |  | 
O=C1NN(c2ccc(Cl)c(Cl)c2)C(=O)/C1=C/c1cccc(OC(=O)c2cccs2)c1 |  | -11.7% | 23.1 µM (active) | 
CCn1cc(C(=O)OC)c(=O)c2ccc(C)nc21 | -1.46% (inactive) | 4.24% |  | 
CC(C)c1c(C(=O)N/N=C/c2cccc(OCc3ccc(F)cc3)c2)nnn1-c1nonc1N |  | 11.8% |  | inactive
CCCCOc1ccc(-c2nnc(-c3cc[n+](C)cc3)o2)cc1 | 23.6% (inactive) | 0.955% |  | 
CN1CCN(c2oc(-c3ccco3)nc2S(=O)(=O)c2ccccc2)CC1 | 15.9% (inactive) | 0.475% |  | 
COc1ccc(NC(=O)c2ccc(S(=O)(=O)N3CCCCC3)cc2)c(OC)c1 |  | -34.1% |  | inactive
CC(C)N(C(=O)c1ccc2nc(-c3ccccc3)c(-c3ccccc3)nc2c1)C(C)C |  | -9.21% | 1.64 µM (active) | 

Structure (SMILES) | lipid storage change, negative = inhibition | cell number change | Potency | outcome
CCOC(=O)c1nnn(-c2nonc2N)c1CSc1nnc(N)s1 | -3.22% (inactive) |  |  | 
CCCn1c(SCC(=O)Nc2nnc(C)s2)nnc1-c1ccoc1C | 9.42% (inactive) | -14% |  | 
O=C(c1c[nH]c(C(=O)C(Cl)(Cl)Cl)c1)c1ccccc1Cl |  | -14.7% | 25.9 µM (active) | 
CC1CCN(c2ccccc2NC(=O)c2ccc([N+](=O)[O-])o2)CC1 |  | 8.97% |  | inactive
Cc1onc(-c2ccccc2Cl)c1C(=O)N1CCN(C=O)CC1 | -12.5% (inactive) |  |  | 
O=S(=O)(N/N=C\C=C\c1ccccc1)c1ccc(Cl)cc1 |  | -34.4% | 11.6 µM (active) | 
O=C(/C=C\c1ccc2c(c1)OCO2)CC1(O)C(=O)Nc2ccccc21 (stereo not drawn) | 4.36% (inactive) | 10.9% |  | 
Nc1cc(N)nc(SCCN2CCCCC2)n1 |  | 3.17% | 0.0184 µM (active) | 
CCCn1c(SCCN2CCOCC2)nc2c1c(=O)n(C)c(=O)n2C |  |  |  | inactive
Cc1cc(Br)c2nc3c(c(C(=O)O)c2c1)CCCCC3 | -4.98% (inactive) | -0.276% |  | 
O=C(CSc1nnc(-c2ccncc2)n1CC1CCCO1)Nc1ccccc1Cl (stereo not drawn) |  | 2.31% |  | inactive
Cn1c(=O)oc2cc(S(=O)(=O)Nc3ccccc3)ccc21 | -3.68% [at 9.22 µM] (inactive) | -3.03% |  | 
CC1(C)CC(NC(=S)Nc2ccc([N+](=O)[O-])cc2)CC(C)(C)N1 | -0.0033% (inactive) | 15.8% |  | 
CC(=O)c1cccc(NC(=O)c2cc(C)no2)c1 | 1.89% (inactive) | 5.99% |  | 
COc1ccc(NC(=O)COC(=O)C2CCC2)cc1Cl | 6.28% (inactive) | 12.2% |  | 
CC(=O)CC(=O)Nc1cccc2c1CCCC2 |  | 2.07% | 0.58 µM (active) | 
Cc1ccccc1-n1nc(C)c2cc(C(=O)N3CCN(S(=O)(=O)c4ccc(Cl)cc4)CC3)sc21 | -0.0133% (inactive) | -4.24% |  | 
COc1cc(NC(=O)C2CC(c3c(F)cccc3Cl)=NO2)cc(OC)c1OC (stereo not drawn) |  | -15.1% | 11.6 µM (active) | 
Cc1c(NC(=O)CSCc2c(F)cccc2Cl)c(=O)n(-c2ccccc2)n1C | 5.12% (inactive) | 19% |  | 
Cc1ccc(NC(=O)COC(=O)c2ccc(C)c(S(=O)(=O)N3CCOCC3)c2)cc1 |  | 6.4% |  | inactive
COc1ccccc1-c1nnc(C2CCN(S(=O)(=O)c3ccccc3[N+](=O)[O-])CC2)o1 | -28.1% (inactive) |  |  | 
CC(C)C(c1nnnn1Cc1ccco1)N1CCC(C(N)=O)CC1 (stereo not drawn) | -0.139% (inactive) | -12.1% |  | 
Cc1nn(-c2ccccc2)c(Cl)c1/C=N/NC(=O)CNc1n[nH]c(=O)[nH]c1=O | -0.0956% (inactive) | 11.6% |  | 
